# Test results reported in ChEMBL document CHEMBL3988442, “University of Dundee, Small-Polar-MMV Screening Library” (2021).
# For part of these data: Entries with a potency or affinity are not part of this list.
# Tests used:
# Design in all cases: scale not given: direction of the effect not stated beside the values
# [1] = molecular target: Protein translocase subunit SecA (Escherichia coli (strain K12)) (UniProt P10408); assay: Assay to Identify E. coli SecA ATPase Inhibitors; assay type: functional; settings: 30 µM
# Chain of Protein translocase subunit SecA (Escherichia coli (strain K12)) (P10408 whole entry): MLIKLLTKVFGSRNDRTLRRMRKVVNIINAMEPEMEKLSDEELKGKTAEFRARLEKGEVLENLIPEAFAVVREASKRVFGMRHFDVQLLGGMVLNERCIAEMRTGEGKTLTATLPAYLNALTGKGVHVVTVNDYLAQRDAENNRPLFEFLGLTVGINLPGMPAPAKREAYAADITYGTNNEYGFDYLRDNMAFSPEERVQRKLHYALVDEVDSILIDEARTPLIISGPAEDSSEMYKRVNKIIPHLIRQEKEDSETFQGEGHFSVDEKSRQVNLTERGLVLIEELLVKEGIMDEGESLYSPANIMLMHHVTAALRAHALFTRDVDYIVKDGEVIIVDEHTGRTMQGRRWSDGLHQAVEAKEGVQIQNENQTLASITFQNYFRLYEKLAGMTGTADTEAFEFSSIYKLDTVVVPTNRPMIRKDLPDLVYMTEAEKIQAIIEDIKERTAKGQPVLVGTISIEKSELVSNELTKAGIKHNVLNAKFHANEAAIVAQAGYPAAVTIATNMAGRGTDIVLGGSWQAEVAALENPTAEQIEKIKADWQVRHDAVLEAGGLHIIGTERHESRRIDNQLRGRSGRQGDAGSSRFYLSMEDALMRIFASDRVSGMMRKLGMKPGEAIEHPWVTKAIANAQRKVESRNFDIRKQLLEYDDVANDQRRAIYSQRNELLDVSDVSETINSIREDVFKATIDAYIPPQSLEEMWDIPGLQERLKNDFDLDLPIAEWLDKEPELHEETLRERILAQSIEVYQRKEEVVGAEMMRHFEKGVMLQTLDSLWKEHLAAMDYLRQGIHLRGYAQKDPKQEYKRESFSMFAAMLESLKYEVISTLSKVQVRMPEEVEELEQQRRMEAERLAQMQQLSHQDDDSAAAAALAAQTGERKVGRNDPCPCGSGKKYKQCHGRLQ
# [2] = molecular target: T1, Ubiquitin-activating enzyme e1, putative (Leishmania donovani (strain BPK282A1)) (UniProt E9BSI1); assay: Leishmania donovani Ubiquitin Activating Enzyme (LdE1); assay type: functional; settings: 30 µM
# T1 sequence (whole entry): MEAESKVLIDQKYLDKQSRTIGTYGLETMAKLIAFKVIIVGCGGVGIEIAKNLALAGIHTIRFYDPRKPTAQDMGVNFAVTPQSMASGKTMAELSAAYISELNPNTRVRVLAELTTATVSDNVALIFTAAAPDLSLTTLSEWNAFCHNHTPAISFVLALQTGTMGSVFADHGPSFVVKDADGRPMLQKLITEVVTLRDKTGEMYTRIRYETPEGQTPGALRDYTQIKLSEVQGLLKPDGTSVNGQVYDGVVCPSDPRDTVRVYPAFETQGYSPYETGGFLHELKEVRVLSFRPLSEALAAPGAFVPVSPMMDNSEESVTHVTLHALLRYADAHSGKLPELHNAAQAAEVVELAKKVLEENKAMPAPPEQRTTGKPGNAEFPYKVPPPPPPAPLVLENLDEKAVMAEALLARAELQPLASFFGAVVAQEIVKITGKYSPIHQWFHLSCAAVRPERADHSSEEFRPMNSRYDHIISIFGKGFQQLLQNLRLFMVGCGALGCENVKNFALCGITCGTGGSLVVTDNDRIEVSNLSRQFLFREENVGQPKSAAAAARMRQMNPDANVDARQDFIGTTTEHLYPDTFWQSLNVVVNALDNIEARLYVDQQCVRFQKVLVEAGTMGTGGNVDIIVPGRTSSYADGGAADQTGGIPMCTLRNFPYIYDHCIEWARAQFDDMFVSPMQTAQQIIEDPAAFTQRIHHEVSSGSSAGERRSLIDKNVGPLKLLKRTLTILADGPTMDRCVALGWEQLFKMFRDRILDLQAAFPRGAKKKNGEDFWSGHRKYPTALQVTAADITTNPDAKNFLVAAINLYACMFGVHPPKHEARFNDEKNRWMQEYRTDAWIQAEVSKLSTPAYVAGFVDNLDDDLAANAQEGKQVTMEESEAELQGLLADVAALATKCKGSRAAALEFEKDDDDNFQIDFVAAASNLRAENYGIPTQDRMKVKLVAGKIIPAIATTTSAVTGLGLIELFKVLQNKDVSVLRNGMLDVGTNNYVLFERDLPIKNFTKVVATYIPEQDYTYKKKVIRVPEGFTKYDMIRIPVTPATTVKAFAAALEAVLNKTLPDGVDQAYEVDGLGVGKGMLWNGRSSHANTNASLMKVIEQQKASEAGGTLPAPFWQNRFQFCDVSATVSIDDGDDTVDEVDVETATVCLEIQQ
# [3] = molecular target: AMP-activated protein kinase, AMPK (Homo sapiens) (UniProt P54646+O43741+P54619+Q9UGJ0+Q9Y478+Q13131+Q9UGI9); assay: AMP-dependent Kinase enzyme assay. An in vitro enzyme assay that detects ADP turnover that is directly proportional to AMPK activity. This uses naive AMPK that is activated during the assay with MK-8722; assay type: functional; settings: 30 µM
# [4] = molecular target: Sialic acid-binding Ig-like lectin 9 (Homo sapiens) (UniProt Q9Y336); assay: Hs-Siglec9 ALPHAscreen SOP 20170721; settings: 10 µM
# Chain of Sialic acid-binding Ig-like lectin 9 (Homo sapiens) (Q9Y336 whole entry): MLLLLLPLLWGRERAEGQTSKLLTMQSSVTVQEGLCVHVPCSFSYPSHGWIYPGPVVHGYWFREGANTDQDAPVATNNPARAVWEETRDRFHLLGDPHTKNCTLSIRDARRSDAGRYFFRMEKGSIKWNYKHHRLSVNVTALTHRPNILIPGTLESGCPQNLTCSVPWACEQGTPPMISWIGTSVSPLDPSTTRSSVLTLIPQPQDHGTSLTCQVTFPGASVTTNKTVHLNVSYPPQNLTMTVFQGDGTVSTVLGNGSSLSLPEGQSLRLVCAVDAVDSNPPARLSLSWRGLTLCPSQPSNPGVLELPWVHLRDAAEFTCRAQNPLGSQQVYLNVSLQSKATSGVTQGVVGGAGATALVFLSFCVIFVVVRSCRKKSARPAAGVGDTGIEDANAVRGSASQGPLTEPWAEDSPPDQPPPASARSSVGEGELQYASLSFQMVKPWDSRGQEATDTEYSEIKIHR
# Trypanosoma cruzi = assay: Trypanosoma cruzi phosphomannomutase and mannose-1-phosphate guanylyltransferase assay; assay type: functional; settings: 10 µM
# [5] = molecular target: T2, Arginase-2, mitochondrial (Homo sapiens) (UniProt P78540); assay: in vitro enzyme assay to detect the production of urea directly proportional to the activity of Arginase II; assay type: functional; settings: 33.3 µM; also: in the data most compounds retested in dose-response had high values
# T2 sequence (whole entry): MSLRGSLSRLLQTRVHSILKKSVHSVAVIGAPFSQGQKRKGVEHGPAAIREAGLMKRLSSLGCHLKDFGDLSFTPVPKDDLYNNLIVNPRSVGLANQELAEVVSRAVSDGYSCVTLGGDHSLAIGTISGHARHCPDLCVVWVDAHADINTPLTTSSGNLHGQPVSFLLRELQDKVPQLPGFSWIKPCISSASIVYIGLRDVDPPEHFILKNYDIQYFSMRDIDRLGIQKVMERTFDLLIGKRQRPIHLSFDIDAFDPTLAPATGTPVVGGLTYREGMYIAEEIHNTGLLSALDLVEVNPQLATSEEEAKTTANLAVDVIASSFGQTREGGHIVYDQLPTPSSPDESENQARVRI
# [6] = molecular target: T3, Proteasome subunit beta (Trypanosoma cruzi) (UniProt O96673); assay: Trypanosoma cruzi proteasome chymotrypsin-like activity (TcProtChymo) assay.; also: in the data most compounds retested in dose-response had high values; assay type: functional; settings: 9.37 µM
# T3 sequence (whole entry): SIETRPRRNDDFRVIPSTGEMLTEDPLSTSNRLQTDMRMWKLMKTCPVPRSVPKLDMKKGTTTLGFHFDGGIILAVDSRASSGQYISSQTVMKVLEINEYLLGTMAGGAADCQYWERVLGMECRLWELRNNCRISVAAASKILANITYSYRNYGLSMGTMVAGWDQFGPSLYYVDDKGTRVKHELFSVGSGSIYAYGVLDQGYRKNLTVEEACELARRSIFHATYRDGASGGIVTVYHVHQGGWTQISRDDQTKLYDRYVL
# Homo sapiens = organism: Homo sapiens; assay: To identify inhibition of the IFN signalling (Jak-Stat) pathway via expression of an eGFP reporter gene under the control of an IFN-stimulated response element (ISRE) containing MxA promoter.; assay type: functional; settings: 30 µM
# [7] = molecular target: T4, Tyrosyl-tRNA synthetase, putative (Trypanosoma cruzi (strain CL Brener)) (UniProt Q4DSP6); assay: Trypanosoma cruzi tyrosyl tRNA synthetase (TcYRS) _High Tyrosine SOP; assay type: functional; settings: 30 µM; also: in the data most compounds retested in dose-response had high values
# T4 sequence (whole entry): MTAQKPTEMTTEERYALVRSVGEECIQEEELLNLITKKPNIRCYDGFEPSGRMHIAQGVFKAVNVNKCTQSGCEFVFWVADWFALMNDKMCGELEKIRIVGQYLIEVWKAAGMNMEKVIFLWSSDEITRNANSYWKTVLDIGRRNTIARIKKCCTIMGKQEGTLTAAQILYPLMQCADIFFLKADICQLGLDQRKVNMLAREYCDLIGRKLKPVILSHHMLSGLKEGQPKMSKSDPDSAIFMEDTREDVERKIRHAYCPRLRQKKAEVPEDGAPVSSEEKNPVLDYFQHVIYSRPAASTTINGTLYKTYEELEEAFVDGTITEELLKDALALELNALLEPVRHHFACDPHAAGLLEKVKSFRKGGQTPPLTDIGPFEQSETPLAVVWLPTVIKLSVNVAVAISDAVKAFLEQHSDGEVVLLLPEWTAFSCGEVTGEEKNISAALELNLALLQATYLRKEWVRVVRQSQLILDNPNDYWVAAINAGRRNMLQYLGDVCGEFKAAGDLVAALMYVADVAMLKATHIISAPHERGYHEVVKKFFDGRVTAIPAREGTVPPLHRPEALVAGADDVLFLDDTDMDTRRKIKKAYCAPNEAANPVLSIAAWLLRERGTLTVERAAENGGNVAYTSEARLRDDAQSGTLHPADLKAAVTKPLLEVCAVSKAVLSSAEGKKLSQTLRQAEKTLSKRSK
# [8] = molecular target: T4, Tyrosyl-tRNA synthetase, putative (Trypanosoma cruzi (strain CL Brener)); assay: Trypanosoma cruzi tyrosyl tRNA synthetase (TcYRS) SOP; assay type: functional; settings: 30 µM
# [9] = molecular target: Chromo domain-containing protein 1 (Saccharomyces cerevisiae (strain ATCC 204508 / S288c) (Baker's yeast)) (UniProt P32657); assay: ScCHD-1 Enzyme Inhibition Assay; assay type: functional; settings: 30 µM; also: in the data most compounds retested in dose-response had high values
# Chain of Chromo domain-containing protein 1 (Saccharomyces cerevisiae (strain ATCC 204508 / S288c) (Baker's yeast)) (P32657 whole entry, the tested form may be a part): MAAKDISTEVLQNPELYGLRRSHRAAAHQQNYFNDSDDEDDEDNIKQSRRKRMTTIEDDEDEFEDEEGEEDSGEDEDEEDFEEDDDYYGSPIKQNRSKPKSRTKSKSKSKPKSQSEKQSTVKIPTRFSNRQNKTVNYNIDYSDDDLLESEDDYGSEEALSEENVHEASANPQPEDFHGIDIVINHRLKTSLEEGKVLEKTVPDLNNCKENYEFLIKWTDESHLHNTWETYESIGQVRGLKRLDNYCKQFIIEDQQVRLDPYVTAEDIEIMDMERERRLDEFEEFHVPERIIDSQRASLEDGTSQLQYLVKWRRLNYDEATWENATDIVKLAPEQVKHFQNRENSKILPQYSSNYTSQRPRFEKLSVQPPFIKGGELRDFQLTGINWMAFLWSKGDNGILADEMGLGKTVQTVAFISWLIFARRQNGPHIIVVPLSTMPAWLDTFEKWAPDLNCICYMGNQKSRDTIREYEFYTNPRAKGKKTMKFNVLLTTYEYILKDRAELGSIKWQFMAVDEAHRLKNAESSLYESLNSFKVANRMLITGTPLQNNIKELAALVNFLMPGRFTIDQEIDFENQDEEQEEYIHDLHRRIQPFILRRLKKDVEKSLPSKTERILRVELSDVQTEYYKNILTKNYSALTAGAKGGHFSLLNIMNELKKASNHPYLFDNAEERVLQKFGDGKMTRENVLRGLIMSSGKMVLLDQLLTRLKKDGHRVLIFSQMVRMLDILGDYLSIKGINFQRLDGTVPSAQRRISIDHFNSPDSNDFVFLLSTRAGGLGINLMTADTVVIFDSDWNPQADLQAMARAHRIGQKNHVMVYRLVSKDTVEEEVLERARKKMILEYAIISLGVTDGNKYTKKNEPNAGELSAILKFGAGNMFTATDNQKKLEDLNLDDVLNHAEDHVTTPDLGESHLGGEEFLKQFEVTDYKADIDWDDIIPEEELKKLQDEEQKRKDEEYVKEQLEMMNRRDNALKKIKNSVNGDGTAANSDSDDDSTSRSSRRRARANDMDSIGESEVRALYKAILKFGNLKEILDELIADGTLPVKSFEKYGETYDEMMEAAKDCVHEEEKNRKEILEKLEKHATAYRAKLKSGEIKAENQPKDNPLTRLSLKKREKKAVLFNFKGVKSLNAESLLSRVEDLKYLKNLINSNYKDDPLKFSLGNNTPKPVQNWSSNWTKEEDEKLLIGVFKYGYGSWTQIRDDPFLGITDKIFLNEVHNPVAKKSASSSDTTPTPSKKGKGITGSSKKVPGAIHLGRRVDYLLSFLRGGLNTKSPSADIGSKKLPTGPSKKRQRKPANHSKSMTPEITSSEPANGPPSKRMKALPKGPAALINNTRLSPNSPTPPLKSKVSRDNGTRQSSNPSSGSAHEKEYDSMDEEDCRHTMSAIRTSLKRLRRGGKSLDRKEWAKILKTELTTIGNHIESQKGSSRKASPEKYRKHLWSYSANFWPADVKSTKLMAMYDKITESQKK
Structure (SMILES),Percent Effect [1],Percent Effect [2],Percent Effect [3],Percent Effect [4],Percent Effect (Trypanosoma cruzi),Percent Effect [5],Percent Effect [6],Percent Effect (Homo sapiens),Percent Effect [7],Percent Effect [8],Percent Effect [9]
O=C(CN1CCCCC1Cn1cncn1)NCCc1ccc(F)cc1 (centres undefined),-0.868%,15.2%,-4.02%,-10.5%,-6.89%,-2.28%,8.27%,37.4%,8.37%,11.4%,-9.46%
CCc1nccn1C1CCCN(C(=O)c2ccc(C(=O)NC)nc2)C1 (centres undefined),1.89%,-2.6%,1.32%,2.31%,-2.81%,4.63%,1.86%,18.1%,1.94%,0%,-4.59%
Cc1nn(C)c(N(C)C)c1CNCC(O)c1ccccc1 (centres undefined),-0.702%,2.74%,-3.51%,-6.11%,-4.31%,3.64%,16.1%,-8.18%,3.23%,10%,-3.32%
CC(C)c1noc(C(C)N2CCN(CCO)CC2)n1 (centres undefined),0.448%,21.6%,-14.5%,-3.22%,-3.68%,-9.22%,12.2%,16.1%,5.42%,6.17%,-0.137%
Cc1c(C(=O)NCC(C)C)nnn1-c1cccc2c1CCN(C)C2,-4.34%,2.63%,0.913%,2.87%,-0.682%,-2.37%,11.2%,18.4%,5.32%,15.6%,-0.534%
Cn1ccc2c(C(=O)N3CCC(C(N)=O)CC3)cccc21,0.857%,14.7%,2.71%,-1.54%,-4.13%,-9.68%,13.1%,7.15%,8.47%,17.9%,-10.7%
CC(C)c1nnc2ccc(N3CCC(C(=O)Nc4nccs4)CC3)nn12,-2.74%,9.33%,5.47%,1.19%,3.54%,-0.528%,12.6%,82.9%,13.8%,23.1%,-2.21%
O=C1N(c2ccc(Br)cc2)Cc2nc(=O)[nH]n21,-6.3%,22.7%,-2.95%,0.772%,1.38%,-1.58%,4.44%,7.62%,5.29%,15.4%,-11.8%
O=C1CC(c2cccs2)c2cnn(C3CCCC3)c2N1 (centres undefined),-5.95%,-5.33%,6.01%,-6.09%,-6.13%,-4.69%,6.97%,10.9%,-2.73%,-6.17%,1.62%
